Measured values from PubChem BioAssay (NCI).
About 83,000 compounds went through this panel and 20% of them were active in at least one assay; those are over-represented in the sample as a whole.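 The endpoint reported here, percent growth, reads 100 for growth as untreated, 0 for no net growth and -100 for all cells dead.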 A number with no mark means an inactive call. Active and inactive are the calls of the source. Rule for the calls: active = growth percent below 10; inactive = the rest.

The molecules below were run on UACC-62 melanoma (assay: NCI-60 one-dose screen, 48 h (100 = growth as untreated, 0 = no growth, -100 = all killed)). Conditions: 10 µM unless noted.

SMILES	growth
COCCn1cc(-c2csc(-c3c[nH]c4ccccc34)n2)c2cccnc21	54.8%
CCN(CC)c1ccc(-c2cc(-c3cc(OC)c(OC)c(OC)c3)nc(N3CCC(O)CC3)c2C#N)cc1	-49.9% (active)
CN1C(=O)/C(=C/c2ccc(C(=O)Nc3ncc(Cc4cccc(C(F)(F)F)c4)s3)cc2)SC1=S	11.3%
Nc1ncnc2c1N=C(c1ccc(Cl)cc1)CC(c1cccc(Nc3ccnc4cc(Cl)ccc34)c1)N2 (stereo not given)	81.2%
COCCn1cc(-c2nc(-c3cc4cccnc4n3C)cs2)c2ccccc21	46.2%
COC(=O)[C@]1(C)CCC[C@]2(C)[C@H]3C[C@@H]4[C@H]5[C@@H]6CC/C(=N\OCC/C(N)=N/O)[C@H]5[C@@]3(CC[C@H]21)CC4(C(C)C)O6	58.5%
Cc1cccc(-c2nc(C(C)C)sc2-c2ccnc(NCCCNS(=O)(=O)c3ccc(Cl)cc3)c2)c1	96.4%
O=C(/C=C/C12c3ccccc3C(c3ccccc31)C1C(=O)NC(=O)C12)c1ccc(Cl)cc1Cl (stereo not given)	12.5%
CC(C)(C)CC(C)(C)Nc1c(-c2c(O)c3ccccc3oc2=O)nc2sc3ccccc3n12	30.4%
CN(C)CCC(CCN(C)C)(C(=O)O)c1ccccc1	103%
Cn1c(=O)[nH]c(=O)c2nc3c(nc21)-c1ccccc1C3=O	91.2%
C=C(c1ccc(C(=O)O)c(F)c1)c1cc2c(cc1C)C(C)(C)CCC2(C)C	83.5%
C=C1C(=O)O[C@H]2[C@H]1CC/C(COC(=O)C(=O)c1c[nH]c3ccc(Cl)cc13)=C\CC[C@@]1(C)O[C@@H]21	-81.8% (active)
N#Cc1c(-c2ccc(Br)cc2)nc2c(N=Nc3ccc(S(N)(=O)=O)cc3)c(N)nn2c1N	72.4%
CCN(CC)CCN1C(=O)c2c(c3c4ccccc4[nH]c3c3ccc4ccccc4c23)C1=O	76.8%
O=C(/C=C/c1ccccc1)N(C1CCCCC1)C1CCCCC1	75%
CC1(C)CC[C@]2(CO)CC[C@]3(C)[C@](O)([C@H](O)C[C@@H]4[C@@]5(C)CCCNC(C)(C)[C@@H]5CC[C@]43C)[C@@H]2C1	103%
Nc1nc(N(Cc2ccccc2)c2ccccc2)c2cn[nH]c2n1	45.7%
CN1CC(c2ccc(Br)cc2)C(C(=O)c2ccc(Br)cc2)C12C(=O)Nc1ccccc12 (stereo not given)	63.9%
Nc1nc(C(=O)N/N=C/c2ccc(F)cc2)nn1-c1ccc(S(N)(=O)=O)cc1	94.4%

SMILES	growth
COc1ccc(-c2nc(SCC(=O)Nc3nc4ccc(C)cc4s3)[nH]c(=O)c2C#N)cc1OC	94.4%
CNC(=O)NCC1OC(n2cnc3c(NC(=O)Nc4ccccc4)ncnc32)C2OC(=O)CC12 (stereo not given)	99.2%
COc1ccc(NC(=O)c2ccc(Nc3ncnc4c3cnn4-c3cccc(F)c3)cc2)cc1	94.8%
CC(C)NS(=O)(=O)/N=C1\NC(=O)NC1=C(Cl)Cl	84.5%
Cc1ccc2cnc(N)c(C#Cc3cc(C(=O)Nc4ccc(CN5CCN(C)CC5)c(C(F)(F)F)c4)cnc3C)c2c1	7.26% (active)
Cc1nn(-c2ccc([N+](=O)[O-])cc2)c2ncnc(N/N=C/c3ccccc3O)c12	-11.3% (active)
CC(C)(C)OC(=O)CN1CCc2c(sc3ncnc(N4CCN(c5ccc(F)cc5)CC4)c23)C1	68.4%
COC(=O)[C@@]1(C)CC[C@]2(C)CC[C@]3(C)C4=CC=C5C(=CC(=O)C(O)=C5C)[C@]4(C)[C@@H](O)C[C@@]3(C)[C@@H]2C1	29.6%
Cc1cc(Cl)nc(N2CCN(CCNc3ccnc4cc(Cl)ccc34)CC2)n1	29.7%
Cc1ccc(C)c2c1sc1nc(N3CCOCC3)c(C#N)c(=O)n12	90.2%
COc1ccc2c(c1)CC[C@@H]1[C@@H]2CC[C@]2(C)c3c(cc(C#N)c4c3sc3ccccc34)C[C@@H]12	99.5%
C=C1C(=O)O[C@H]2[C@H]1CC/C(COC(=O)NCc1ccc(Cn3c(=O)sn(-c4ccc(I)cc4)c3=O)cc1)=C\CC[C@@]1(C)O[C@@H]21	81.2%
O=C(O)CC(C(=O)O)/C(=C\c1ccccc1)c1ccccc1 (stereo not given)	101%
CCN(CC)CCOc1ccc(Nc2ncc3cc(-c4c(Cl)cccc4Cl)c(=O)n(CCOC)c3n2)cc1	32.1%
O=C(c1ccc(Br)cc1)C(Br)C(c1ccc(Cl)cc1)C(c1ccccc1)[N+](=O)[O-] (stereo not given)	71.8%
CN1CCOCCN(C)Cc2ccc3ccc(cc3c2)CN(C)CCOCCN(C)Cc2ccc3ccc(cc3c2)C1	104%
COc1ccc(CN2C(=O)OC(C)(COC(C)=O)C2=O)cc1 (stereo not given)	95.6%
CN(C)c1ccc(/C=N\NC(=O)c2ccc3nc(-c4ccc(Cl)cc4)[nH]c3c2)cc1	88.2%
COCCn1cc(-c2csc(-c3c[nH]c4ccc(F)cc34)n2)c2cccnc21	42.5%
C/C(Cc1ccc(Cl)cc1)=C(\c1ccc(OCCN2CCCCCC2)cc1)c1ccc(OC(=O)c2ccccc2)cc1	-3.38% (active)
